Inconclusive results are not listed. Where a call stands in place of a potency, no number is given. A number with no mark means an inactive call. The source made the active and inactive calls. Unless noted, the call rests on the fitted dose curve; in most records, active means well fitted curve in the direction sought with a large enough effect; inconclusive means small, poorly fitted or top-dose-only effect, or another doubt; inactive means no such curve, though single readings can be large; an effect the other way counts as inactive or inconclusive.
Assays:
[1] = target: Luciferin 4-monooxygenase (Photinus pyralis) (UniProt P08659); assay: Biochemical firefly luciferase enzyme assay for NPC (AID 624030); further: nearly all actives have a fitted effect of over 70% in size; further: potency means the concentration at half of the fitted maximal effect
Luciferin 4-monooxygenase (Photinus pyralis), sequence (P08659 whole entry, looked up): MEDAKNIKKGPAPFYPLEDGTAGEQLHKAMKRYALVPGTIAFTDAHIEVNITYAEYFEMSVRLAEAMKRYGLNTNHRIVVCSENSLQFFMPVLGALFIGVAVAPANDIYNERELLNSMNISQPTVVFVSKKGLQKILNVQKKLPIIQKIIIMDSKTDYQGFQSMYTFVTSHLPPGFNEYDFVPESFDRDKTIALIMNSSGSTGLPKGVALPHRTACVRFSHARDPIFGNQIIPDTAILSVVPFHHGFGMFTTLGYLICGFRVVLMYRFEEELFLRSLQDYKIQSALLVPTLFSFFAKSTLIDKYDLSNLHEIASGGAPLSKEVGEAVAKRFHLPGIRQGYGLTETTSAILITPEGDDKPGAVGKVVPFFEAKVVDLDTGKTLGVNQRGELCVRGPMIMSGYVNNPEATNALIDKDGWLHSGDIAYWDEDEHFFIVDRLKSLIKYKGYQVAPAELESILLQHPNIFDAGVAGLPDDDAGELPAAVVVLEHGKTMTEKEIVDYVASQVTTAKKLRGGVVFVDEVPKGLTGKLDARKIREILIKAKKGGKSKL
Procedure, shortened: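 Purified P. pyralis luciferase at 10 nM in 50 mM Tris Acetate (final), luminescence read within 5 minutes of enzyme addition to compounds. Activity normalised to PTC124 versus DMSO; concentration-response curves classed by r2, magnitude and activity.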

[2] = S16 Schwann cell viability assay (CellTiter-Glo assay) (AID 624031); further: nearly all actives have a fitted effect of over 70% in size; further: potency means the concentration at half of the fitted maximal effect
Procedure, shortened: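 Native S16 rat Schwann cells, 500-750 cells/well in DMEM with 10% FBS, dosed with compound after overnight culture and incubated 24h at 37 degree Celsius/5% CO2. Viability by CellTiter-Glo luminescence; % activity normalized to no-cell wells and DMSO-treated cells.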

[3] = S16 Schwann cell PMP22 intronic element firefly luciferase assay (AID 624032); further: nearly all actives have a fitted effect of over 30% in size; further: potency means the concentration at half of the fitted maximal effect
Procedure, shortened: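 Rat S16 Schwann cells stably carrying firefly luciferase driven by a PMP22 intronic element, in 10% FBS, treated 24 h at 37 C. ONE-Glo luminescence normalized to PTC124 control and DMSO (0%); curves classed by r2, magnitude and activity.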

[4] = S16 Schwann cell PMP22 intronic element beta-lactamase assay (AID 624044; calls by dose curve; further: nearly all actives have a fitted effect of over 15% in size; further: potency means the concentration at half of the fitted maximal effect); details: S16 rat Schwann cells, PMP22 element beta-lactamase FRET, 24 h; ratio activity, negative = inhibition: at 38.3 µM (top of the series) unless noted
Procedure, shortened: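 Rat S16 Schwann cells with beta-Lac driven by a PMP22 intronic element, compound-treated 24 h at 37 °C. LiveBLAzer FRET B/G read: 460 nm normalized to potassium clavulanate vs DMSO; 535 nm FRET as viability; concentration-effect curves classified.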

[5] = qHTS assay for small molecule agonists of the antioxidant response element (ARE) signaling pathway (AID 651741; active means well fitted activation curve with a large enough effect in the signal ratio; the % refers to the signal ratio)
Procedure, shortened: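 HepG2 ARE-bla cells plated at 2,000 cells/well and incubated 5 h at 37 C/5% CO2 received 23 nL compound in DMSO. After 16 h at 37 C, LiveBLAzer B/G FRET substrate was applied for 2 h at room temperature and fluorescence read.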

| Compound | Potency [1] | Potency [2] | Potency [3] | ratio activity, negative = inhibition [4] | Potency [4] | Potency [5] |
| --- | --- | --- | --- | --- | --- | --- |
| C=CC(=O)O | inactive | inactive | inactive | -7.38% |  |  |
| COc1ccc(C(=O)c2ccc(C)cc2)c(O)c1 | 14.4 µM (active) | inactive | inactive | 6.33% |  |  |
| CC(=O)Nc1ccc(NC(=S)NC(=O)c2ccc(C(C)(C)C)cc2)cc1 | inactive | inactive | inactive |  | 7.94 µM (active) |  |
| CC/C=C\C/C=C\C/C=C\C/C=C\C/C=C\CCCC(=O)O | inactive | inactive | inactive | 1.33% |  |  |
| CCCC(CCC)C(=O)OC1C[C@H]2CC[C@@H](C1)[N+]2(C)C (some centres undefined) | inactive | inactive | inactive | 6.3% |  |  |
| FC(F)(F)C(F)(F)C(F)(F)C(F)(F)C(F)(F)C(F)(F)F | inactive | inactive | inactive | 0.234% |  |  |
| NCCN | inactive | inactive | inactive | -0.354% |  |  |
| CC(=O)Nc1ccc(OC(C)=O)cc1 | inactive | inactive | inactive | -15.5% |  |  |
| O=C(NNCNNC(=O)c1ccncc1)c1ccncc1 | inactive | inactive | inactive | -2.76% |  |  |
| O=C1c2ccccc2CN2C(=O)c3ccccc3CN12 | inactive | inactive | inactive | 0.507% |  |  |
| O=[N+]([O-])c1c(Cl)cccc1-c1c[nH]cc1Cl | inactive | inactive | inactive | -0.605% |  |  |
| CC(=O)[O][Al][O]C(C)=O | inactive | inactive | inactive | 0.413% |  |  |
| O=C(NNCS(=O)(=O)O)c1ccncc1 | inactive | inactive | inactive | -19.9% (active) |  |  |
| CCOC(=O)[C@@H](N)CS | inactive | inactive | 0.0573 µM (active) | -2.51% |  |  |
| CC(CCc1ccc(O)cc1)NCC(O)c1ccc(O)cc1 (centres undefined) | inactive | inactive | 2.03 µM (active) | -5.84% |  |  |
| COc1cc(S(C)=O)ccc1-c1nc2ncccc2[nH]1 (centres undefined) | inactive | inactive | inactive | -7.74% |  |  |
| COc1ccc(/C=N/NC(=O)c2ccncc2)c(C(=O)O)c1OC | inactive | inactive | inactive | 4.12% |  |  |
| CS(=O)(=O)OCC(O)C(O)COS(C)(=O)=O (centres undefined) | inactive | inactive | inactive | 2.66% |  |  |
| CC(O)CN(C)C (centres undefined) | inactive | inactive | inactive | 6.7% |  |  |
| O=C(O)CCCC/C=C(\c1ccccc1)c1cccnc1 | inactive | inactive | inactive | -4.66% |  |  |
| CC[C@H]1OC(=O)[C@H](C)[C@@H](O[C@H]2C[C@@](C)(OC)[C@@H](O)[C@H](C)O2)C(C)[C@@H](O[C@@H]2O[C@H](C)C[C@H](N(C)C)[C@@H]2O)[C@](C)(OC)C[C@@H](C)C(=O)[C@H](C)[C@@H](O)[C@]1(C)O (some centres undefined) | inactive | inactive | inactive | 4.6% |  |  |
| NC(=O)[C@@H]1CCCN1C(=O)[C@H](Cc1cnc[nH]1)NC(=O)[C@@H]1CCC(=O)N1 | inactive | inactive | inactive | 6.16% |  |  |

| Compound | Potency [1] | Potency [2] | Potency [3] | ratio activity, negative = inhibition [4] | Potency [4] | Potency [5] |
| --- | --- | --- | --- | --- | --- | --- |
| NC(=S)NS(=O)(=O)c1ccc(N)cc1 | inactive | inactive | inactive | -12.7% (active) |  |  |
| Oc1cc(O)cc(O)c1 | inactive | inactive | inactive | 10.4% |  |  |
| Cc1cc(-c2ccc(N=Nc3c(S(=O)(=O)O)cc4cc(S(=O)(=O)O)cc(N)c4c3O)c(C)c2)ccc1N=Nc1c(S(=O)(=O)O)cc2cc(S(=O)(=O)O)cc(N)c2c1O | 9.07 µM (active) | 12.8 µM (active) | 12.8 µM (active) | 8.59% |  |  |
| CCc1ncnc2cc(OC)c(OC)cc12 | inactive | inactive | inactive | -3.22% |  |  |
| CC(=O)Oc1cc(C(F)(F)F)ccc1C(=O)O | inactive | inactive | inactive | -5.78% [at 17.1 µM] |  |  |
| CC1=C(/C=C/C(C)=C/C=C/C(C)=C/C(=O)Oc2c(C)c(C)c3c(c2C)CC[C@@](C)(CCC[C@H](C)CCC[C@H](C)CCCC(C)C)O3)C(C)(C)CCC1 | inactive | inactive | 5.73 µM (active) | -26.4% |  |  |
| C=CCCCCCCCCC(=O)OC | inactive | inactive | inactive | -14.3% |  |  |
| CN1CCC(OC(=O)C(Oc2ccc(Cl)cc2)Oc2ccc(Cl)cc2)CC1 | inactive | inactive | inactive | 2.81% |  |  |
| CC(C)C1=CC2=CC[C@@H]3[C@](C)(CCC[C@@]3(C)C(=O)O)[C@H]2CC1 | inactive | inactive | inactive | -5.72% |  |  |
| O=C(O)Cc1nn(Cc2ccc(Br)cc2F)c(=O)c2ccccc12 | inactive | inactive | inactive | 3.04% |  |  |
| CCC(C)[C@@H](N)C(=O)O (some centres undefined) | inactive | inactive | inactive | 8.55% |  |  |
| CCCCCCCCCCCC(=O)OCC(O)CO (centres undefined) | inactive | inactive | inactive | 1% |  |  |
| CSCCC(N)C(=O)O (centres undefined) | inactive | inactive | inactive | 5.55% |  |  |
| CN1CCc2c(c3ccccc3n2Cc2ccccc2)C1 | inactive | inactive | inactive | -4.6% [at 17.1 µM] |  |  |
| CS(=O)(=O)c1ccc([C@@H](O)[C@@H](COC(=O)CN)NC(=O)C(Cl)Cl)cc1 | inactive | inactive | inactive | 3.99% |  |  |
| C=CCOc1ccc(CC(=O)O)cc1Cl | inactive | inactive | inactive | -6.65% |  |  |
| NC(N)=NCC1COc2ccccc2O1 (centres undefined) | inactive | inactive | inactive | 2.65% |  |  |
| NCCO/C=C/[C@H](N)C(=O)O | inactive | inactive | inactive | 0.236% |  | inactive |
| CC(=O)Nc1ccc(OC(=O)c2ccccc2O)cc1 | 25.6 µM (active) | inactive |  | 1.52% |  |  |
| O=C(NCCNCC(O)COc1ccc(O)cc1)N1CCOCC1 (centres undefined) | inactive | inactive |  | 1.92% |  |  |
| O=C(CCCCCCCCCCCCC1CCCC1)Nc1ccc(S(=O)(=O)c2ccc(NC(=O)CCCCCCCCCCCCC3CCCC3)cc2)cc1 | inactive | inactive |  | 4.78% |  |  |
| COc1ccc2c(c1)OC(C)(C)C(c1ccccc1)C2c1ccc(OCCN2CCCC2)cc1 (centres undefined) | inactive | 32.2 µM (active) |  | -10.8% |  |  |

| Compound | Potency [1] | Potency [2] | Potency [3] | ratio activity, negative = inhibition [4] | Potency [4] | Potency [5] |
| --- | --- | --- | --- | --- | --- | --- |
| NC(=O)Oc1ccc(Cc2ccccc2)cc1 | inactive | inactive |  | -0.76% |  |  |
| O=P(O)(O)OP(=O)(O)OP(=O)(O)O | inactive | inactive |  | -5.37% |  |  |
| COC(=O)c1ccccc1O | inactive | inactive | inactive |  |  | inactive |
| CC(/C=C/C=C(\C)C(=O)O[C@@H]1O[C@H](CO[C@@H]2O[C@H](CO)[C@@H](O)[C@H](O)[C@H]2O)[C@@H](O)[C@H](O)[C@H]1O)=C\C=C\C=C(C)\C=C\C=C(/C)C(=O)O[C@@H]1O[C@H](CO[C@@H]2O[C@H](CO)[C@@H](O)[C@H](O)[C@H]2O)[C@@H](O)[C@H](O)[C@H]1O | inactive | inactive | inactive | 3.54% |  |  |
| C[C@]12CCC(=O)C[C@@H]1CC[C@@H]1[C@@H]2CC[C@]2(C)C=CC[C@@H]12 | inactive | inactive |  | 4.94% |  |  |
| CC1=CCC2CC1C2(C)C (centres undefined) | inactive | inactive | inactive | 2.01% |  | inactive |
| CNC(=O)OCc1cccc(COC(=O)NC)n1 | inactive | inactive | inactive | -18.3% |  |  |
| O=C1c2ccccc2C(=O)C1c1ccc(F)cc1 | inactive | inactive |  | 2.55% |  |  |
| CO | inactive | inactive |  | 1.83% |  |  |
| O=P(O)(O)O | inactive | inactive | inactive | 2.1% |  | inactive |
| OCCOCCOCCO | inactive | inactive | inactive |  |  | inactive |
| [O]=[Bi][O][Bi]=[O] | inactive | inactive |  | 3.6% |  |  |
| OC[C@H]1O[C@@H]2O[C@H]3[C@H](O)[C@@H](O)[C@@H](O[C@H]4[C@H](O)[C@@H](O)[C@@H](O[C@H]5[C@H](O)[C@@H](O)[C@@H](O[C@H]6[C@H](O)[C@@H](O)[C@@H](O[C@H]7[C@H](O)[C@@H](O)[C@@H](O[C@H]1[C@H](O)[C@H]2O)O[C@@H]7CO)O[C@@H]6CO)O[C@@H]5CO)O[C@@H]4CO)O[C@@H]3CO | inactive | inactive | inactive | 1.18% |  | inactive |
| N[C@@H](Cc1cc(I)c(Oc2ccc(O)c(I)c2)c(I)c1)C(=O)O | inactive | inactive |  | -3.84% |  |  |
| c1ccc2ccccc2c1 | inactive | inactive | inactive |  |  | inactive |
| COC1=C(OC)C(=O)C(C/C=C(\C)CC/C=C(\C)CC/C=C(\C)CC/C=C(\C)CC/C=C(\C)CC/C=C(\C)CC/C=C(\C)CC/C=C(\C)CC/C=C(\C)CCC=C(C)C)=C(C)C1=O | inactive | inactive | 0.642 µM (active) | 0.236% |  |  |
| O=[n+]1ccn([O-])c2ccccc21 | inactive | inactive |  | 6.86% |  |  |
| C[Si](C)(C)O[Si](C)(C)C | inactive | inactive | inactive | -0.118% |  | inactive |
| CC[C@H]1OC(=O)[C@H](C)[C@@H](O[C@H]2C[C@@](C)(OC)[C@@H](O)[C@H](C)O2)[C@H](C)[C@@H](O[C@@H]2O[C@H](C)C[C@H](N(C)C)[C@H]2O)[C@](C)(O)C[C@@H](C)CN(C)[C@H](C)[C@@H](O)[C@]1(C)O | inactive | inactive | inactive | -5.31% |  | inactive |
| CCCCO | inactive | inactive | inactive | 1.65% |  | inactive |
| C#C[C@]1(O)CC[C@@H]2[C@H]3CCC4=CC(=O)CC[C@H]4[C@H]3C(=C)C[C@@]21CC | inactive | inactive |  | -9.17% (active) |  |  |

Source: PubChem BioAssay (NCATS)
